In PubChem BioAssay (Tox21) one finds Potency, max response and outcome data, which are given here for 23 molecules.

Several values for one entry are separate records, joined by “and”; a condition that tells them apart may be missing. Identical values can stand only once. Records with an inconclusive call do not appear. Values without a mark were called inactive. Activity calls are given as the source filed them. The call rests on the fitted dose curve; in most records, active means well fitted curve in the direction sought with a large enough effect in the repeat runs; inconclusive means weak or mixed curves; inactive means no such curve, though single readings can be large; an effect the other way counts as inactive or inconclusive.

Test [1] can be described thus: A CellTox Green Cytotoxicity Assay to monitor cytotoxicity in HEK293 cells - 40 hour (AID 1224871). Further: nearly all actives have a fitted effect of over 45% in size. Further: potency means the concentration at half of the fitted maximal effect. In short, it runs like this: (§1)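 Read-out: fluorescence of a cell-impermeant cyanine dye staining DNA of dead cells, proportional to cytotoxicity. HEK293, 600 cells/well with reagent, compound (23 nL DMSO) added after 5 h; reads at 0, 8, 16, 24, 32, 40 h.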
Test [2] is described as follows: qHTS RealTime-Glo MT Cell Viability Assay in HEK293 cells - 16 hour (AID 1224872). Further: nearly all actives have a fitted effect of over 50% in size. Further: potency means the concentration at half of the fitted maximal effect. In short, it runs like this:
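HEK293 cells were seeded at 600 cells/well together with NanoLuc luciferase and cell-permeant prosubstrate, preincubated 5 h at 37 C/5% CO2, then given compound in DMSO by pintool. Luminescence from viable-cell prosubstrate reduction was read repeatedly over 40 h.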

Test [3] in a line: qHTS RealTime-Glo MT Cell Viability Assay in HepG2 cells - 8 hour (AID 1224873). Further: nearly all actives have a fitted effect of over 55% in size. Further: potency means the concentration at half of the fitted maximal effect. A digest of the protocol: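 Real-time viability: cells seeded at 600 per well together with NanoLuc and cell-permeant prosubstrate, compounds added after 5 h incubation. Luminescence tracked at 0, 8, 16, 24, 32 and 40 h of exposure.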
A short description of test [4]: qHTS RealTime-Glo MT Cell Viability Assay in HEK293 cells - 40 hour (AID 1224874). Further: nearly all actives have a fitted effect of over 50% in size. Further: potency means the concentration at half of the fitted maximal effect. To be noted: RealTime-Glo luminescence; max response: stronger effect = lower value. In short, it runs like this: (§2)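 Luminescence readout at each listed time point; HEK293, 600 cells/well, RealTime-Glo MT reagent added with cells; compounds pinned (23 nL in DMSO) after 5 h at 37 C; continuous culture at 37 C.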

A short description of test [5]: A CellTox Green Cytotoxicity Assay to monitor cytotoxicity in HEK293 cells - 24 hour (AID 1224875). Further: nearly all actives have a fitted effect of over 45% in size. Further: potency means the concentration at half of the fitted maximal effect. In short, it runs like this: as §1
Test [6] in a line: A CellTox Green Cytotoxicity Assay to monitor cytotoxicity in HepG2 cells - 16 hour (AID 1224876). Further: nearly all actives have a fitted effect of over 45% in size. Further: potency means the concentration at half of the fitted maximal effect. A digest of the protocol:
(§3)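 HepG2, 600 cells/well premixed w/ CellTox Green; 5 h settle, 37 C/5% CO2; pintool cpd add (DMSO); 37 C, 40 h; fluorescence read at 0, 8, 16, 24, 32, 40 h.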

A short description of test [7]: qHTS RealTime-Glo MT Cell Viability Assay in HepG2 cells - 32 hour (AID 1224877). Further: nearly all actives have a fitted effect of over 55% in size. Further: potency means the concentration at half of the fitted maximal effect. A digest of the protocol: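 HepG2 cells were seeded at 600 cells/well together with NanoLuc luciferase and a cell-permeant prosubstrate, preincubated 5 h at 37 C/5% CO2, then pin-dosed with compounds in DMSO. Nonlytic luminescence from viable cells was read at each time point.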
The nature of test [8]: A CellTox Green Cytotoxicity Assay to monitor cytotoxicity in HepG2 cells - 24 hour (AID 1224878). Further: nearly all actives have a fitted effect of over 45% in size. Further: potency means the concentration at half of the fitted maximal effect. A digest of the protocol:
as §3

A short description of test [9]: A CellTox Green Cytotoxicity Assay to monitor cytotoxicity in HepG2 cells - 40 hour (AID 1224879). Further: nearly all actives have a fitted effect of over 40% in size. Further: potency means the concentration at half of the fitted maximal effect. In short, it runs like this: as §3
Test [10] in a line: qHTS RealTime-Glo MT Cell Viability Assay in HEK293 cells - 0 hour (AID 1224880). A digest of the protocol: as §2
On the % scale 0 is the no-effect control and ±100 the full control effect.

For the molecule `CCC1(CCC(C)C)C(=O)NC(=O)NC1=O`, the Potency entry in [1], in test [2], in test [3], in test [5], in test [6] and in test [7] was “inactive” in each case. The Potency result in test [8] and in [9] was “inactive” in each case. Further, the max response in [4] was -4.01%.

As to `COc1cc(C[C@@H](C)N)c(OC)cc1Br`, the Potency entry in [1], in test [2], in test [3], in test [5], in test [6] and in test [7] was “inactive” in each case. Also, in [4], the max response was -17.7%.

`CCC(C)Cl` (configuration not stated): the Potency result in test [1], in [2], in [3], in [5], in test [6] and in [7] was “inactive” throughout. Moreover, in [8], the Potency result is “inactive”. Further, the max response in test [4] was 9.33%.

For `CCOC(C(=O)OCCN(C)C)(c1ccccc1)c1ccccc1`, the Potency result in [1], in [2], in test [3], in test [5], in [6] and in test [7] was “inactive” each time. The Potency entry in test [8] was “inactive”. In addition, the max response in [4] was -21.4%.

Take `C=C(Cl)Cl`: the Potency entry in [1], in [2], in test [3], in test [5], in [6] and in test [7] was “inactive” throughout. The Potency result in [8] and in [9] was “inactive” throughout. In addition, the max response in test [4] is 8.47%. Moreover, the outcome in test [10] was inactive.

On to `CC(C)c1ccc(OP(=O)(Oc2ccc(C(C)C)cc2)Oc2ccc(C(C)C)cc2)cc1`, for which the Potency result in [1], in [2], in [3], in test [5], in test [6] and in test [7] was “inactive” in each case. The Potency result in test [8] and in [9] was “inactive” in each case. Moreover, the max response in [4] was -29.6%. The call in test [10] was inactive.

As to `Clc1ccc(Cl)c(Cl)c1`, the Potency result in [1], in test [2], in test [3], in test [5], in test [6] and in test [7] was “inactive” in each case. Moreover, the Potency entry in [8] and in test [9] was “inactive” in each case. Moreover, the max response in test [4] was -1.09% and 2.8%.

Take `Oc1cccc(Cl)c1`: the Potency entry in test [1], in test [2], in [3], in test [5], in test [6] and in [7] was “inactive” throughout. Besides, the Potency result in [8] and in test [9] was “inactive” each time. Moreover, the max response in test [4] was 0.464%.

`N#CC(C#N)=Cc1ccc(O)c(O)c1`: the Potency entry in test [1], in test [2], in [3], in test [5], in test [6] and in test [7] was “inactive” throughout. Also, the Potency result in test [8] is “inactive”. Further, the max response in test [4] was -6.83%.

Consider `Cc1ccc(N)c(C)c1`, for which the Potency entry in [1], in test [2], in [3], in test [5], in [6] and in test [7] was “inactive” throughout. Further, the Potency entry in test [8] and in test [9] was “inactive” throughout. Further, in test [4], the max response was 4.9% and -12.6%.

Consider `O=C(N/N=C/c1ccc([N+](=O)[O-])o1)c1cc([N+](=O)[O-])cc([N+](=O)[O-])c1O`, for which the Potency result in test [1], in test [2], in test [3], in test [5], in test [6] and in test [7] was “inactive” each time. Besides, the Potency entry in test [8] and in test [9] was “inactive” throughout. For the same molecule, the max response in test [4] was 8.45%.

Take `O=S(=O)(Cl)Cl`: the Potency result in test [1], in test [2], in [3], in test [5], in test [6] and in test [7] was “inactive” in each case. In test [8], the Potency entry was “inactive”. In [4], the max response is 15.4%.

Consider `C=CCOCC1CO1` (configuration not stated), for which the Potency result in test [1], in test [2], in [3], in [5], in [6] and in test [7] was “inactive” in each case. In addition, the Potency result in [8] and in test [9] was “inactive” each time. The max response in test [4] is -8.98%.

With `Nc1ccccc1C(=O)OCC(O)CO` (configuration not stated), the Potency entry in [1], in test [2], in test [3], in test [5], in test [6] and in [7] was “inactive” throughout. The Potency entry in test [8] and in test [9] was “inactive” each time. In addition, in test [4], the max response is 9.15%. Besides, in [10], the result was inactive.

Take `C=CC(=O)NC(C)(C)CC(C)=O`: the Potency entry in [1], in test [2], in [3], in test [5], in test [6] and in [7] was “inactive” each time. The Potency result in test [8] and in test [9] was “inactive” in each case. Besides, the max response in test [4] was 3.92%.

Consider `O=C=NC1CCCCC1`, for which the Potency result in test [1], in test [2], in test [3], in [5], in test [6] and in [7] was “inactive” in each case. The Potency entry in test [8] and in test [9] was “inactive” throughout. Moreover, the max response in test [4] was 8%. In test [10], the molecule was called inactive.

Turning to `COc1ccc2c(c1OC)C(=O)O[C@H]2[C@@H]1c2cc3c(cc2CCN1C)OCO3`, the Potency result in [1], in test [2], in test [3], in test [5], in test [6] and in test [7] was “inactive” each time. The Potency result in test [8] and in test [9] was “inactive” each time. Also, in [4], the max response was 4.68%. In test [10], the molecule was classed as inactive.

`COc1ccc(C(O)(c2cncnc2)C2CC2)cc1` (configuration not stated): the Potency result in test [1], in test [2], in test [3], in test [5], in test [6] and in test [7] was “inactive” in each case. Besides, the Potency result in [8] and in test [9] was “inactive” each time. For the same molecule, the max response in [4] is 0.605%. Besides, in test [10], the outcome was inactive.

Consider `CCCCCCCCCCCC[N+](C)(C)CCOc1ccccc1`, for which the Potency in test [1] is 19.5 µM (active) and 23.9 µM (active); in test [2] it was 19.5 µM (active) and 19 µM (active); in [3], 55 µM (active) and 23.9 µM (active); in test [4], 6.92 µM (active) and 9.52 µM (active); in test [5] it was 17.4 µM (active) and 23.9 µM (active); in test [6] it was 24.6 µM (active) and 19 µM (active). Further, the Potency in [7] is 19.5 µM (active) and 7.56 µM (active); in test [8], 15.5 µM (active) and 8.49 µM (active); in test [9], 12.3 µM (active) and 6.74 µM (active). In addition, the call in test [10] was inactive.

Regarding `CCC1(C2=NCCN2)Cc2ccccc2O1` (configuration not stated), the Potency entry in test [1], in test [2], in [3], in test [5], in test [6] and in test [7] was “inactive” throughout. The Potency result in [8] and in test [9] was “inactive” in each case. In addition, the max response in test [4] is 7.14%. In addition, the result in test [10] was inactive.

On to `OCCCl`, for which the Potency result in test [1], in test [2], in test [3], in test [5], in test [6] and in test [7] was “inactive” each time. For the same molecule, the Potency result in [8] and in test [9] was “inactive” throughout. Besides, in [4], the max response was 0.0487%. In test [10], the molecule was classed as inactive.

Consider `C[N+](C)(C)CC1CO1` (configuration not stated), for which the Potency result in [1], in test [2], in test [3], in [5], in test [6] and in [7] was “inactive” throughout. For the same molecule, the Potency entry in [8] and in [9] was “inactive” throughout. For the same molecule, the max response in test [4] is 5.73%. In addition, the call in test [10] was inactive.

Turning to `CC(C)(c1ccccc1)c1cc(-n2nc3ccccc3n2)c(O)c(C(C)(C)c2ccccc2)c1`, the Potency result in test [1], in [2], in test [3], in [5], in [6] and in test [7] was “inactive” throughout. In addition, the Potency entry in [8] and in test [9] was “inactive” throughout. The max response in test [4] was 12.9%. For the same molecule, in [10], the molecule was classed as inactive.
